Screening results deposited in PubChem BioAssay by Broad Institute.
A selection follows.
aSyn 5UTR act: Activators via SNCA 5'UTR binding, MLPCN; activity score, % (tested at 7.5 µM), hits read low; 300,000 tested, 7.1% active; AID 1814; alpha-synuclein 5'UTR reporter, activators screen; in the data active means activity score below about -60%
Active calls of the source: *.

SMILES	aSyn 5UTR act
COC(=O)c1ccc2nc(NC(=O)C(C)C)sc2c1	-74*
CC(=O)c1ccc(NC(=O)Cc2ccsc2)cc1	-79*
O=C(Nc1ccc2c(c1)OCCO2)c1cccs1	-76*
O=C(CCS(=O)(=O)c1ccccc1)Nc1nc2cc3c(cc2s1)OCO3	-65*
Cn1c(SCC(=O)c2ccc(F)cc2)nnc1-c1cnccn1	-63*
O=C(Nc1cnccn1)Nc1ccc(Cl)cc1Cl	-62*
COc1ccc(-n2nc(C(=O)NCC(=O)N3CCN(c4ccccc4)CC3)c3ccccc3c2=O)c(OC)c1	-78*
COc1cc(OC)cc(C(=O)O/N=C(\N)c2ccncc2)c1	-68*
Cc1ccccc1C(=O)O/N=C(\N)c1ccc([N+](=O)[O-])cc1	-127*
Cc1ccc(-c2nnc(-c3ccccc3)o2)cc1Br	-149*
CC1(C)Cc2c(sc(NC(=O)c3ccco3)c2C(=O)O)CO1	-81*
Cc1c(CC(=O)NC(C)C)c(=O)oc2cc3c(cc12)CCC(C)(C)O3	-78*
Nc1c(C(=O)Nc2cccc(F)c2)nnn1-c1cccc(C(F)(F)F)c1	-155*
CC(=O)N(O)CCCCCNC(=O)CCC(=O)N(O)CCCCCNC(=O)CCC(=O)N(O)CCCCCN	75
COc1cc(SC)ccc1C(=O)Nc1ccc(Cl)cn1	100
Cc1nc2ncccn2c1-c1csc(Nc2ccc(N(C)C)cc2)n1	70
O=C(Nc1ccc2c(c1)OCO2)c1cnc2n(c1=O)CCS2	-125*
CCC(=O)Nc1cccc(NC(=S)NC(=O)c2ccc(C)cc2)c1	-156*
CCNc1nc(-c2ccc(OC(F)F)cc2)c(C)s1	-72*
Cc1ccc([N+](=O)[O-])cc1N/C=C1\CCc2ccccc2C1=O	-163*
CCCCOc1ccc(C(=O)NNC(=S)NC(=O)CC)cc1	85
COc1ccccc1NC(=O)c1ccc2c(c1)OCO2	-125*
CCOc1ccc(-c2nnc(NC3=NCCCCC3)o2)cc1	-117*
CC(=O)N1N=C(c2ccc(C)cc2)OC1c1cccnc1 (centres undefined)	-75*
COc1ccccc1NC(=S)NCc1ccccn1	-80*
SMILES	aSyn 5UTR act
O=C(CSc1ccccn1)Nc1ccc2c(c1)C(=O)c1ccccc1C2=O	-68*
C/C(=N/NC(=O)c1ccc2c(c1)OCO2)c1ccc(Br)s1	-89*
CC1(C)CN=C(N(Cc2ccccc2)C(=O)Nc2ccccc2)S1	-154*
COc1cc(/C=C2\SC(=S)N(CCC(=O)NC3CCCC3)C2=O)cc(OC)c1OC	-71*
Cc1c(/C=C/C(=O)c2ccc(O)cc2)cnn1C	-146*
O=[N+]([O-])c1ccc(NCc2ccccc2)nc1	-67*
CN(C)S(=O)(=O)c1ccc(C(=O)Nc2nc(-c3cccs3)cs2)cc1	-99*
CCC(=O)Nc1cccc(-c2nnc(SCC(=O)c3ccccc3)n2C)c1	-103*
O=C(/C=C/c1ccccc1)Nc1ccc(Br)cn1	-125*
Cc1cccc(/C(N)=N/OC(=O)CCc2ccccc2)c1	-157*
COc1ccc2c(c1OC)c(=O)n1c3ccc(OC(C)C(=O)NCCN4CCOCC4)cc3c3ccnc2c31 (centres undefined)	-65*
N#C/C(=C\c1cn(-c2ccccc2)nc1-c1cc2ccccc2o1)c1nc2ccccc2[nH]1	-106*
Cc1ccc(C(=O)CC(=O)c2ccc(C)cc2O)cc1	-95*
Cc1cc(-c2ccccc2)n(-c2ccccc2)n1	-84*
Cc1ccc(-n2nnc(-c3cccnc3)n2)cc1	-117*
CCOC(=O)c1[nH]c2ccc(OC)cc2c1NC(=O)c1ccccc1C(=O)O	-65*
Cc1ccc(S(=O)(=O)N2CCCC2CNC(=O)C(=O)Nc2ccc(F)cc2)cc1 (centres undefined)	-74*
CCc1ccc(N2Cc3ccccc3C2)cc1	-151*
O=C(NCCc1ccc(Cl)cc1)c1ccc2nccnc2c1	-109*
CN1C(=O)NC(c2cccc(O)c2)C(C(=O)c2cccs2)C1(O)C(F)(F)F (centres undefined)	-139*
O=C(Cc1ccccc1[N+](=O)[O-])NCc1ccc(Cl)cc1	-94*
CC(=O)OCC(=O)Nc1ccc(N=Nc2ccccc2)cc1	-143*
Cc1nc2ccc(NC(=O)Cc3ccsc3)cc2s1	-108*
CN1c2ccccc2C(O)=C(C(=O)Nc2ccccc2)S1(=O)=O	-84*
CC(C#Cc1ccc2c(c1)COc1c3ccccc3nn1-2)OC(C)(C)C (centres undefined)	-114*
SMILES	aSyn 5UTR act
CCOc1ccc(NC(=O)c2ccc3nccnc3c2)cc1	-113*
C(/C=C/c1ccccc1)=N/N1CCN(c2ccccc2)CC1	-136*
O=S(=O)(Cc1cc(-c2ccc(Cl)cc2)no1)c1ccccc1	-173*
Cc1cccc(NCc2ccc(Br)cc2)n1	-66*
c1ccc2nc(-c3ccncc3)ccc2c1	-96*
ON=C1c2cc(OCCN3CCCCC3)ccc2-c2ccc(OCCN3CCCCC3)cc21	-189*
CC(C)(C)n1cnc2cc(NC(=O)c3ccccc3)ccc21	-137*
CCC(CC)C(=O)Nc1ccc(Nc2ccccc2)cc1	-100*
CC1CCc2nc(NCCO)nc(C(F)(F)F)c2C1 (centres undefined)	54
O=C(COC(=O)c1ccccc1Cl)NCCC1=CCCCC1	-79*
Cn1c(NC(=O)/C=C/c2ccco2)cc(=O)n(C)c1=O	-62*
Cc1ccc(C2/C(=C(\O)c3cnn(-c4ccccc4)c3C)C(=O)C(=O)N2CCN(C)C)o1 (centres undefined)	-92*
Cc1cccc(NS(=O)(=O)c2ccc(NC(=O)CN(c3cc([N+](=O)[O-])ccc3C)S(C)(=O)=O)cc2)c1	101
Nc1cccc(C(=O)OCC(=O)c2ccccc2)c1	-86*
O=C1c2ccccc2C(=O)c2c1ncn2-c1ccccc1	70
COc1ccc(-c2nc(NC(=O)CSc3nnc(C)s3)ns2)cc1	-70*
CC(=O)Nc1ccc(SCC(=O)c2cc(C)n(Cc3cccs3)c2C)cc1	68
O=C(Nc1c(C(=O)Nc2ccc3c(c2)OCCO3)cnn1-c1ccccc1Cl)c1ccco1	-102*
O=C(Nc1cccc(-c2ccc(N3CCOCC3)nn2)c1)c1ccc(F)cc1F	-73*
COc1cccc(NC(=O)c2nnn(CCc3ccccc3)c2N)c1	-127*
CCOC(=O)Cc1c(C)nc2c(-c3ccccc3)cnn2c1C	-70*
CCCN(CCC)c1ncnc2c1cnn2-c1ccc(OC)cc1	-77*
CC(=O)N1CCN(c2ccc(NC(=O)c3cccc(Cl)c3)cc2)CC1	-122*
Clc1ccc(-c2cc(CN3CCCCC3)no2)cc1Cl	-114*
CNC(=S)N/N=C/c1ccc(C(C)C)cc1	-161*
SMILES	aSyn 5UTR act
CCn1nnnc1SCC(=O)c1ccc(C)cc1	-66*
COc1ccc(C2CC(=O)N(C)c3ccccc3S2)cc1OC (centres undefined)	-87*
C(=N\Nc1nc2ccccc2[nH]1)/c1ccccn1	112
COc1ccccc1Oc1ccc(N/C=C/C(=O)c2ccc(C)o2)cc1	-89*
Cc1occc1C(=O)NNC(=S)Nc1ccccc1	-88*
Cc1ccc(NCC(=O)N=Nc2c(O)[nH]c3ccc([N+](=O)[O-])cc23)cc1	-172*
CCOc1cc(CNc2ccc3c(c2)CCC3)ccc1O	-119*
N#C/C(=C\c1ccccc1)c1ccccn1	-100*
C(=N\Nc1ncnc2nc[nH]c12)/c1cccs1	-69*
O=C(c1cc(-c2cccs2)on1)N1CCOCC1	-169*
COc1cccc(/C=N/Nc2ccc([N+](=O)[O-])cc2)c1O	-150*
COC(=O)c1c(NC(=O)CN2CCOCC2)sc2c1CCC(C)C2 (centres undefined)	-123*
Nn1c(SCC(=O)NC(=O)Nc2ccc3c(c2)OCCO3)nnc1C1CC1	-96*
